Screen size: about 16,000 compounds; about 5,700 (36%) were called active. Another 24% or so got no clear call; they are omitted. The list shows a part of the results. Unmarked numbers belong to inactive results. The call rests on the fitted dose curve; in most records, active means well fitted curve in the direction sought with a large enough effect; inconclusive means small, poorly fitted or top-dose-only effect, or effect the other way; inactive means no such curve, though single readings can be large or run the other way.
On the % scale 0 is the no-effect control and ±100 the full control effect.

In the experiment the target is Cytochrome P450 1A2 (Homo sapiens) (UniProt P05177). As to the kind of experiment: Cytochrome panel assay with activity outcomes. The following applies: recombinant CYP, pro-luciferin dealkylation, luminescence, p450-cyp1a2; series mostly up to 57.1 µM.
Chain of Cytochrome P450 1A2 (Homo sapiens) (P05177 whole entry, looked up): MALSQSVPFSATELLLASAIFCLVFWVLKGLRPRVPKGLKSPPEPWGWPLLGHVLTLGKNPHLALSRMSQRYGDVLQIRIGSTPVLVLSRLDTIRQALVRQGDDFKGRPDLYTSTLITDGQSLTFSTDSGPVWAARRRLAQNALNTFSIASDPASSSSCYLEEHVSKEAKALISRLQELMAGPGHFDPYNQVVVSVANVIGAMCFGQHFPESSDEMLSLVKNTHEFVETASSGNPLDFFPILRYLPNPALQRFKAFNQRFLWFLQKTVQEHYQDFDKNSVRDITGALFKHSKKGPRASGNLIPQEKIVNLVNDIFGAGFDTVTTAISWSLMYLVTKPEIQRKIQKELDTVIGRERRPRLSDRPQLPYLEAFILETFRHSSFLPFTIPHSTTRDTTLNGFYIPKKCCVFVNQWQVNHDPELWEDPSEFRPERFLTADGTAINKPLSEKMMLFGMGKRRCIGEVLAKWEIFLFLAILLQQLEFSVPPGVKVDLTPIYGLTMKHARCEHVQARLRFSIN
The term AC50 denotes the midpoint of the concentration-response curve, whichever way the signal moves. Consider `COCCCN1CCN(c2nnc3n2-c2sc(Br)cc2C(c2ccccc2Cl)=NC3)CC1`, for which the AC50 result was “inactive”.

Turning to `CN1CCN(c2ccc([N+](=O)[O-])c(N/N=C3\CN4CCC3CC4)c2)CC1`, the AC50 entry is “inactive”.

Regarding `CC(C)CN1CC2(CCN(C(=O)c3ccncc3)CC2)C1`, the AC50 entry is “inactive”.

`CP(=O)(O)C1=CCNCC1`: the AC50 entry was “inactive”.

For `Cn1c(=O)c2[nH]cnc2n(C)c1=O.[CH2-][C@H](Cc1cccc2cc(C(=O)O)c(=O)oc12)OC.[Hg].[OH-]`, the activity, negative = inhibition was -15.3% [at 11.4 µM].

`c1ccc(N2CCC3(CCNCC3)CC2)nc1`: the AC50 entry was “inactive”.

In the case of `NCC[Se][Se]CCN`, the AC50 was 3.16 µM (active).

Regarding `CCNC(=S)NC1CC2CCCC(C1)N2Cc1ccco1` (stereo not drawn), the AC50 entry is “inactive”.

With `C[C@@H]1O[C@H](C[N+](C)(C)C)CS1`, the AC50 entry was “inactive”.

`CCN1CCN(S(=O)(=O)c2ccc(Cl)nc2)CC1`: the AC50 result is “inactive”.

As to `CC(=O)OCC1=C(C(=O)O)N2C(=O)[C@@H](N)[C@@H]2SC1`, the AC50 entry is “inactive”.

Turning to `O=C(O)C[O][Sb][O]CC(=O)O`, the activity, negative = inhibition was -7.83% [at 2.29 µM].

For the compound `CCOC(=O)Cn1cc(C(=O)c2ccccc2F)c2ccccc21`, the AC50 is 3.55 µM (active).

As for `O=C(O)/C=C(\CC(=O)O)C(=O)O`, the activity, negative = inhibition was -6.78% [at 11.4 µM].

`NCCc1c[nH]c2ccc(O)cc12`: the concentration at half-maximal activity (AC50) is 2 µM (active).

`Clc1ccccc1-c1cncnc1NCCc1cnc[nH]1`: the AC50 is 1.58 µM (active).

With `CCCCN1C(=O)C(C2c3ccccc3C(=O)N2Cc2ccccc2)C(=O)NC1=S` (stereo not drawn), the half-maximal activity concentration (AC50) was 12.6 µM (active).

Take `COC1=CC(=O)O[C@@H](/C=C\c2ccccc2)C1`: the AC50 was 3.16 µM (active).

`CN1CC[C@@]23c4ccccc4N[C@H]1[C@]21CCN(C)[C@@H]3Nc2ccccc21`: the AC50 entry was “inactive”.

As to `Cn1cccc1CNCCc1ccccc1`, the AC50 result was “inactive”.

On to `CC(C)CCn1c(N)c(C(=O)NCc2cccs2)c2nc3ccccc3nc21`, for which the AC50 was 2.24 µM (active).

In the case of `O=[N+]([O-])c1cc([As](=O)(O)O)ccc1O`, the AC50 entry is “inactive”.

In the case of `CC(=O)[C@@H]1CC[C@@H]2[C@@H]3CCC4=CC(=O)CC[C@@]4(C)[C@H]3CC[C@]21C`, the AC50 entry was “inactive”.

`CC[N+](C)(C)c1cccc(O)c1`: the AC50 entry was “inactive”.

On to `O=C1Nc2ccc(I)cc2/C1=C/c1cc(Br)c(O)c(Br)c1`, for which the AC50 is 0.794 µM (active).

On to `CC(C)(C)c1o[nH]c(=O)c1C[C@H](N)C(=O)O`, for which the AC50 entry is “inactive”.

`CC(C)[C@H](CO)Nc1nc(Nc2cccc(Cl)c2)c2ncn(C(C)C)c2n1`: the AC50 is 0.316 µM (active).

`CCC(=Nc1cc(OC)ccc1OC)c1c(O)[nH]c(=O)[nH]c1=O`: the AC50 is 14.1 µM (active).

On to `COc1cc2ccccc2c2cc([N+](=O)[O-])oc12`, for which the AC50 is 0.126 µM (active).

In the case of `CC1=C(C)[N+](=O)C2(O)CCCCC2(C)N1[O-]` (stereo not drawn), the AC50 entry is “inactive”.

As to `N[C@H](Cn1ccc(=O)[nH]c1=O)C(=O)O`, the AC50 entry is “inactive”.

As to `c1cc(CN2CCCC3(CCNCC3)C2)ccn1`, the AC50 entry is “inactive”.

With `CCN(CC)CC#CCOC(=O)[C@@](O)(c1ccccc1)C1CCCCC1`, the AC50 is 1.26 µM (active).

Regarding `C[C@]1(C(=O)O)[C@@H]2CC[C@@H](O2)[C@@]1(C)C(=O)O`, the AC50 entry is “inactive”.

Take `NC(N)=NS(=O)(=O)c1ccc(N)cc1`: the activity, negative = inhibition was 1.99% [at 25.6 µM].

With `c1cnc(N2CCC3(CCNCC3)CC2)nc1`, the AC50 result is “inactive”.

Regarding `O=C1CN=C(c2cccs2)c2c(sc3c2CCCC3)N1`, the AC50 is 15.8 µM (active).

On to `C[C@@]12CCC(=O)C=C1C=C[C@H]1[C@H]3CC[C@](O)(CCC(=O)O)[C@]3(C)CC[C@@H]12`, for which the AC50 entry is “inactive”.

For the compound `COC(=O)C1=CCCN(C)C1`, the AC50 entry is “inactive”.

For the compound `COC(=O)[C@@H](N)CCCN=C(N)N[N+](=O)[O-]`, the AC50 result was “inactive”.

Consider `Oc1ccc2c3c1O[C@@H]1c4[nH]c5c(c4C[C@@]4(O)[C@@H](C2)N(CC2CC2)CC[C@]314)C[C@]1(O)[C@@H]2Cc3ccc(O)c4c3[C@@]1(CCN2CC1CC1)[C@H]5O4`, for which the AC50 entry was “inactive”.

As to `O=C1CCCN1CC#CCN1CCCC1`, the AC50 result was “inactive”.

`O=C1NC(=O)N(CCNc2ncc(C(F)(F)F)cc2Cl)C(=O)C1/C=N/OCc1c(F)cccc1Cl` (stereo not drawn): the AC50 result was “inactive”.

`O=[N+]([O-])c1ccc(N2CCNCC2)cc1NC1CC1`: the AC50 was 0.708 µM (active).

For the compound `NCCP(=O)(O)O`, the activity, negative = inhibition was -12.9% [at 11.4 µM].

On to `O=c1[nH]cnc2[nH]cc(CN3CCCCC3)c12`, for which the activity, negative = inhibition is -11.6% [at 11.4 µM].

`CC(C)C(=O)Nc1ccc([N+](=O)[O-])c(C(F)(F)F)c1`: the AC50 was 0.316 µM (active).

With `CCC1(CCSC(=N)N)C(=O)NC(=O)NC1=O`, the activity, negative = inhibition is -10.9% [at 2.29 µM].

Regarding `CCN1C[C@]2(COC)CC[C@H](O)[C@@]34[C@@H]5C[C@H]6[C@@H](OC)[C@H]5[C@](O)(C[C@@H]6OC)[C@@](O)([C@@H](OC)[C@H]23)[C@@H]14`, the AC50 result is “inactive”.

As for `COC(=O)[C@H]1[C@@H](c2ccccc2)[C@@]2(c3ccccc3)Oc3ccccc3[C@@]1(O)[C@@H]2O`, the activity, negative = inhibition is 4.61% [at 11.4 µM].

As to `O[Si@](CCCN1CCCCC1)(c1ccc(F)cc1)C1CCCCC1`, the AC50 result was “inactive”.

For the compound `CN(C)C(=O)Oc1cc(OC(=O)N(C)C)cc([C@@H](O)CNC(C)(C)C)c1`, the AC50 result is “inactive”.

As to `C=CCN1CC[C@@]23c4c5ccc(O)c4O[C@H]2/C(=N\N=C2/CC[C@@]4(O)[C@H]6Cc7ccc(O)c8c7[C@@]4(CCN6CC=C)[C@@H]2O8)CC[C@]3(O)[C@@H]1C5`, the AC50 result was “inactive”.

Consider `CCc1cc2c(nc1CC)CCN(CC/C(C)=N/OC)C2`, for which the activity, negative = inhibition was -0.582% [at 11.4 µM].

With `COc1ccc(OC)c([C@H](O)[C@H](C)N)c1`, the AC50 entry is “inactive”.

Regarding `O=S(=O)(O)/C(=C\c1ccccc1)c1ccccc1` (tested in a mixture with another compound), the activity, negative = inhibition is -29% [at 2.29 µM].

Consider `CC1=C(CC[C@H](C)CO)O[C@@H]2C[C@@H]3[C@H]4CC[C@H]5C[C@@H](O)CC[C@]5(C)[C@@H]4CC(=O)[C@@]3(C)[C@@H]12`, for which the activity, negative = inhibition was -21.1% [at 2.29 µM].

`O=C(c1ccccc1F)c1cn(Cc2ccccc2)c2ccccc12`: the AC50 was 7.08 µM (active).

Source of the values: PubChem BioAssay AID1851 (National Center for Advancing Translational Sciences (NCATS), 2009).
